Compound activity: PubChem BioAssay, National Center for Advancing Translational Sciences (NCATS)
Most compounds without a hit are left out; they make up all but 10% or so of the library.
Sfp PPTase inh = blocks B. subtilis Sfp PPTase activity | Potency, µM, inactives show largest response in the series, negative = inhibition, usual class: inhibitors | 3.5% of 310,000 active | Q9F4F7 | Biochemical Sfp PPTase activity, qHTS;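 also: the enzyme is Sfp with the accession as filed and its product quenches rhodamine fluorescence; potency is read from the fitted curve at half-maximal effect; 0% = enzyme reaction without inhibitor and -100% = no enzyme wells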
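Fluorescence-quenching assay with 15 nM Sfp, 5 uM rhodamine-CoA and 12.5 uM BHQ-2-labelled ybbR peptide in pH 7.6 Hepes/MgCl2 buffer. Enzyme was pre-incubated with compound for 15 min at room temperature. Rate was taken from the 30-min fluorescence change (525/598 nm).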
Mm-Cpn inhibitor = blocks the Methanococcus maripaludis chaperonin Mm-Cpn | purified Mm-Cpn ATPase, ADP Transcreener TR-FRET | Potency, µM (top dose mostly 76.9 µM), for inactives: at the highest dose activity, negative = inhibition, actives largely listed as inhibitors | 0.031% of 330,000 active | AID 504842; also: potency is read from the fitted curve at half-maximal effect; nearly all actives have a fitted effect of over 80% in size
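25 nM Mm-CPN + cpd, 10 min 37°C; + 10 uM ATP, 30 min 37°C; buffer 30 mM Tris pH 7.4, 100 mM KCl, 5 mM MgCl2, 1 mM DTT; Transcreener ADP HTRF detection 30 min RT.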
PLK1 PBD inh = inhibitors of human PLK1 polo-box domain binding; P53350; Plk1 PBD binding of FITC phosphopeptide, fluorescence polarization; Potency, µM, for the others: max response, negative = inhibition, usual class: inhibitors; 2.8% of 360,000 active; also: potency is read from the fitted curve at half-maximal effect; series mostly up to about 57 µM; nearly all actives have a fitted effect of over 65% in size
VDR inhibitor = inhibitors of human vitamin D receptor. VDR-SRC2-3 peptide fluorescence polarization, 2 h. Potency, µM, without a hit: max response, negative = inhibition, hits mostly inhibitors. 0.93% of 400,000 active; also: potency is read from the fitted curve at half-maximal effect
Target sequence (P11473 whole entry, looked up): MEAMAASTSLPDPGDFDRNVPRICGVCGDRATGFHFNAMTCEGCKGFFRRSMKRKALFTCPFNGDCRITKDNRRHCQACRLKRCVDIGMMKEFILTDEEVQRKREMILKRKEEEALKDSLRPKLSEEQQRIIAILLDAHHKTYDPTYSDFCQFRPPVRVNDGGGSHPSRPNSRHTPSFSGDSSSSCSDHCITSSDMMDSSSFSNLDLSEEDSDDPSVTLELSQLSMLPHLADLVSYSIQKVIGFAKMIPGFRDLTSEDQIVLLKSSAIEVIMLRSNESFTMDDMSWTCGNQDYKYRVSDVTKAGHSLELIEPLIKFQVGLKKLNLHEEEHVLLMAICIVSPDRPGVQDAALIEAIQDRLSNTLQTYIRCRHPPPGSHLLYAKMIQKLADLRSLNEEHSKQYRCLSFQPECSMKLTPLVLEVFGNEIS
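FP read-out; VDR + SRC2-3 coactivator peptide; 23 nl compound by pintool; 2 h RT incubation; reagents held at 4 deg C, protected from light.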
CCT chaperon mod = cytosolic chaperonin activity modulation | purified chaperonin ATPase assay, HTRF ADP detection, 30 min | activity change, % (concentration not given with the values), hits read low | 0.3% of 360,000 active | AID 651819; in the data active = activity change below about -30%
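TRiC (40 or 20 nM final, by batch activity) in 30 mM Tris pH 7.4, 100 mM KCl, 5 mM MgCl2, 1 mM DTT was treated with compound at 76 uM single dose, then 10 uM ATP, 30 min at 37 °C. ADP was read by HTRF Transcreener.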
G9a block = G9a (human) methyltransferase inhibition; AID 504332; Q96KQ7; Potency, µM (doses to about 102 µM), inactives show top-dose activity, negative = inhibition, most hits filed as inhibitors; G9a H3K9 monomethylation, AlphaScreen, 2 h; 8.8% of 350,000 active; also: potency is read from the fitted curve at half-maximal effect; nearly all actives have a fitted effect of over 75% in size
Target sequence (Q96KQ7 913-1193 limits assumed): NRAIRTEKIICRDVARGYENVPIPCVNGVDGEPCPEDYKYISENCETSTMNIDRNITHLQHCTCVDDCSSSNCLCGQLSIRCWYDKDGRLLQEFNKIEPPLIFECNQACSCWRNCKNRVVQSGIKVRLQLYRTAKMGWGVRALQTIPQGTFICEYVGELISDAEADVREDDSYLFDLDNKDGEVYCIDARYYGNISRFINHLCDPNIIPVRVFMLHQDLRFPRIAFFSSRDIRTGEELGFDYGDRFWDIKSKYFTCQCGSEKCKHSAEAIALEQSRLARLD
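AlphaScreen read-out: biotin-H3K9 peptide (500 nM) methylation by 20 nM enzyme with 20 uM SAM, 2 h at room temperature after 15 min compound preincubation; anti-monomethyl H3K9 antibody plus donor/acceptor beads, 10 min dark.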
The depositor's hits bear a star; [ ] = remark or other dose. Unless noted, calls follow the shape of the dose curve; as a rule, active = well fitted curve in the direction sought with a large enough effect; inconclusive = small, poorly fitted or top-dose-only effect, or another doubt; inactive = no such curve, though single readings can be large; an effect the other way counts as inactive or inconclusive. Unless noted, % is scaled to controls: 0 for no effect and ±100 for the full control effect.

What do the screens show for `O=C(O)c1ccccc1SCc1cn2cc(Br)ccc2n1`?
Sfp PPTase inh: -12.8%; Mm-Cpn inhibitor: -5.7%; PLK1 PBD inh: -11.3%; VDR inhibitor: -20.6%; CCT chaperon mod: 2.8; G9a block: inconclusive

How did CCCCN1CCc2c1nc1ccc(Br)cc1c2N do in these assays?
Sfp PPTase inh: -20.3%; Mm-Cpn inhibitor: inconclusive; PLK1 PBD inh: -8.6%; VDR inhibitor: 9.9%; CCT chaperon mod: -2.4; G9a block: 8.1%[12.7 µM]

What do the screens show for `CCCN(CCC)C(=O)c1cc2c(=O)n3cccc(C)c3nc2n1C`?
VDR inhibitor: 9.3%; G9a block: 12.3%[59 µM]

What do the screens show for `Clc1ccccc1OCCSc1nnc(-c2cccs2)o1`?
VDR inhibitor: -7.1%; G9a block: 71.5%[59 µM]

What do the screens show for `Cc1sc(NC(=O)c2ccccc2)c(C(=O)NC(C)C)c1C`?
Sfp PPTase inh: 13.9%; Mm-Cpn inhibitor: -3.6%; PLK1 PBD inh: -1.3%; VDR inhibitor: -1.4%; CCT chaperon mod: 3.0; G9a block: -6.9%[12.7 µM]

How did O=C(NN1C(=O)c2ccccc2C1=O)C1C2CCCCC21 (configuration not stated) do in these assays?
Sfp PPTase inh: -5.8%; Mm-Cpn inhibitor: -1.4%; PLK1 PBD inh: -8.3%; VDR inhibitor: 6.8%; CCT chaperon mod: 2.0; G9a block: 2.82µM*

Results for Cc1cc(OCC(=O)Nc2ncn[nH]2)ccc1Cl ?
Mm-Cpn inhibitor: 0.7%; PLK1 PBD inh: -11.9%; VDR inhibitor: inconclusive; CCT chaperon mod: -0.7; G9a block: -36.8%[2.33 µM]

What do the screens show for `COCCN(C(=O)CSc1nc2ccccc2s1)c1c(N)n(Cc2ccccc2)c(=O)[nH]c1=O`?
PLK1 PBD inh: inconclusive; VDR inhibitor: 79.4µM*; CCT chaperon mod: -6.5

How did CSc1ccccc1NC(=O)c1noc2c1CCC2 do in these assays?
Sfp PPTase inh: 20µM*; Mm-Cpn inhibitor: -1.5%; PLK1 PBD inh: inconclusive; VDR inhibitor: -15.7%; CCT chaperon mod: 1.9; G9a block: 14.1µM*

How did CC1(C)CC(=O)C2=C(C1)OC(/N=C/N1CCCC1)=C(C#N)C2c1ccccc1 (configuration not stated) do in these assays?
Sfp PPTase inh: 15.3%; Mm-Cpn inhibitor: 0.4%; PLK1 PBD inh: -10.8%; VDR inhibitor: -15.4%; CCT chaperon mod: -8.3; G9a block: -2.6%

How did COc1ccc(/C=C2\Oc3cc(OCC(N)=O)ccc3C2=O)cc1OC do in these assays?
Sfp PPTase inh: 15.5%; Mm-Cpn inhibitor: -15.9%; PLK1 PBD inh: -5.1%; VDR inhibitor: 4.3%; CCT chaperon mod: 0.5; G9a block: -9.1%

What do the screens show for `COc1ccccc1OCc1nc(C#N)c(N2CC(C)CC(C)C2)o1` (configuration not stated)?
Sfp PPTase inh: 15.3%; Mm-Cpn inhibitor: 1.6%; PLK1 PBD inh: -7.1%; VDR inhibitor: 2.0%; CCT chaperon mod: -2.1; G9a block: 44.7µM*

What do the screens show for `O=C(NCC(c1cccnc1)N1CCc2ccccc21)c1ccc(F)cc1` (configuration not stated)?
VDR inhibitor: 11.2%; G9a block: -1.7%[59 µM]

Results for COc1ccc(-c2nnc(Nc3ccc(OCC(N)=O)cc3)c3ccccc23)cc1 ?
VDR inhibitor: -4.0%; G9a block: -33.3%[59 µM]

Results for CS(=O)(=O)N(CC(=O)N1CCN(Cc2ccccc2)CC1)c1ccc(F)cc1 ?
Sfp PPTase inh: -4.7%; Mm-Cpn inhibitor: 1.5%; PLK1 PBD inh: 3.4%; VDR inhibitor: -14.4%; CCT chaperon mod: 0.8

What do the screens show for `Cc1ccc(CNc2ncnc3c2nnn3C)cc1`?
VDR inhibitor: 1.4%; G9a block: -4.4%[59 µM]

How did CCOC(=O)C1CCN(c2ncnc3c2nnn3C)CC1 do in these assays?
VDR inhibitor: 1.9%; G9a block: 8.0%[59 µM]

Results for CC(CNC(=O)Cc1ccc(NC(=O)N2CCSc3ncccc32)cc1)c1ccccc1 (configuration not stated) ?
VDR inhibitor: 4.5%; G9a block: -28.8%[59 µM]

What do the screens show for `Cc1ccc(Sc2ccc(CN3CCCCC3)cc2[N+](=O)[O-])cc1`?
Sfp PPTase inh: -2.8%; Mm-Cpn inhibitor: -2.4%; PLK1 PBD inh: -19.9%; VDR inhibitor: -17.1%; CCT chaperon mod: 0.9; G9a block: 17.8µM*

What do the screens show for `C=CCN1CCN(C(c2ccc(Cl)cc2)c2nnnn2CCc2ccc(OC)c(OC)c2)CC1` (configuration not stated)?
Sfp PPTase inh: 3.9%; Mm-Cpn inhibitor: 0.1%; PLK1 PBD inh: -11.8%; VDR inhibitor: -6.6%; CCT chaperon mod: 1.5; G9a block: -38.1%[59 µM]

Results for COC(=O)c1ccc(C(NC(=O)OCc2ccccc2)/C(=C/[C@@H](C)C(=O)NC2CCCCC2)c2cccnc2)cc1 (some centres not stated) ?
Sfp PPTase inh: 0.8%

How did COc1ccc(-c2csc(Nc3cccc(C)n3)n2)cc1 do in these assays?
Sfp PPTase inh: -1.8%; Mm-Cpn inhibitor: -1.7%; PLK1 PBD inh: inconclusive; VDR inhibitor: -1.4%; CCT chaperon mod: 0.6; G9a block: -13.6%

How did CCc1nc2ccc(C(=O)N3CCN(c4cccc(C)c4C)CC3)cc2nc1CC do in these assays?
Sfp PPTase inh: -16.0%; Mm-Cpn inhibitor: -1.4%; PLK1 PBD inh: 26.7µM*; VDR inhibitor: inconclusive; CCT chaperon mod: 0.1; G9a block: -0.2%

Results for CCOc1ccc2c(c1)n([O-])c1c([n+]2=O)CCCC1 ?
Sfp PPTase inh: 20µM*; Mm-Cpn inhibitor: -0.8%; PLK1 PBD inh: -22.1%; VDR inhibitor: -10.8%; CCT chaperon mod: -1.0; G9a block: inconclusive

What do the screens show for `CC(=O)c1ccc(N=Nc2c(C)[nH]n(-c3ccccc3)c2=O)cc1`?
Sfp PPTase inh: -57.6%; Mm-Cpn inhibitor: 0.3%; PLK1 PBD inh: -7.3%; VDR inhibitor: -18.1%; CCT chaperon mod: 0.3; G9a block: 3.55µM*

How did Cc1[nH]n(-c2ccccc2)c(=O)c1N=Nc1ccccc1 do in these assays?
Sfp PPTase inh: 15.6%; Mm-Cpn inhibitor: -4.2%; PLK1 PBD inh: 1.1%; VDR inhibitor: 26.6%; CCT chaperon mod: -1.4; G9a block: 3.55µM*

How did O=C(c1ccco1)N1CCN(C(=O)c2ccc(-c3cccc(C(F)(F)F)c3)o2)CC1 do in these assays?
Mm-Cpn inhibitor: -7.7%; PLK1 PBD inh: -8.1%; VDR inhibitor: -19.6%; CCT chaperon mod: -0.5; G9a block: 6.7%[0.501 µM]

Results for CCCC[C@]12Cc3ccccc3C(O1)c1c(c3ccccc3oc1=O)O2 ?
Sfp PPTase inh: 17.3%; Mm-Cpn inhibitor: 1.9%[15.4 µM]; G9a block: inconclusive

How did CSCCC(NC(=O)c1cccc(S(=O)(=O)N2CCOCC2)c1)C(=O)Nc1ccc(F)cc1 (configuration not stated) do in these assays?
Sfp PPTase inh: 10.1%; Mm-Cpn inhibitor: -0.9%; PLK1 PBD inh: 1.5%; VDR inhibitor: -7.4%; CCT chaperon mod: 1.3; G9a block: 7.08µM*

What do the screens show for `CN1CCN(Cc2cccc(Oc3ccccc3)c2)CC1`?
Sfp PPTase inh: -0.9%; Mm-Cpn inhibitor: 1.8%; PLK1 PBD inh: 6.3%; VDR inhibitor: 4.9%; CCT chaperon mod: 3.2; G9a block: 70.8µM*

Results for CCCCCCCCCCCCCCCCC(C(=O)O)C(O)(CC(=O)O)C(=O)O (configuration not stated) ?
Sfp PPTase inh: -17.3%; VDR inhibitor: 10µM*; G9a block: -40.2%[12.7 µM]
